We go through 40 compounds from PubChem BioAssay (Tox21).

Inconclusive results are not listed. A call without a number means that no potency is given here. Active and inactive are the calls of the source. Calls come from the whole dose curve; as a rule, active = well fitted activation curve with a large enough effect in the repeat runs; inconclusive = weak or mixed curves; inactive = no such curve, though single readings can be large or run the other way.
Potency is the fitted concentration of half-maximal effect.

Chain of Aryl hydrocarbon receptor (Homo sapiens) (P35869 whole entry, looked up): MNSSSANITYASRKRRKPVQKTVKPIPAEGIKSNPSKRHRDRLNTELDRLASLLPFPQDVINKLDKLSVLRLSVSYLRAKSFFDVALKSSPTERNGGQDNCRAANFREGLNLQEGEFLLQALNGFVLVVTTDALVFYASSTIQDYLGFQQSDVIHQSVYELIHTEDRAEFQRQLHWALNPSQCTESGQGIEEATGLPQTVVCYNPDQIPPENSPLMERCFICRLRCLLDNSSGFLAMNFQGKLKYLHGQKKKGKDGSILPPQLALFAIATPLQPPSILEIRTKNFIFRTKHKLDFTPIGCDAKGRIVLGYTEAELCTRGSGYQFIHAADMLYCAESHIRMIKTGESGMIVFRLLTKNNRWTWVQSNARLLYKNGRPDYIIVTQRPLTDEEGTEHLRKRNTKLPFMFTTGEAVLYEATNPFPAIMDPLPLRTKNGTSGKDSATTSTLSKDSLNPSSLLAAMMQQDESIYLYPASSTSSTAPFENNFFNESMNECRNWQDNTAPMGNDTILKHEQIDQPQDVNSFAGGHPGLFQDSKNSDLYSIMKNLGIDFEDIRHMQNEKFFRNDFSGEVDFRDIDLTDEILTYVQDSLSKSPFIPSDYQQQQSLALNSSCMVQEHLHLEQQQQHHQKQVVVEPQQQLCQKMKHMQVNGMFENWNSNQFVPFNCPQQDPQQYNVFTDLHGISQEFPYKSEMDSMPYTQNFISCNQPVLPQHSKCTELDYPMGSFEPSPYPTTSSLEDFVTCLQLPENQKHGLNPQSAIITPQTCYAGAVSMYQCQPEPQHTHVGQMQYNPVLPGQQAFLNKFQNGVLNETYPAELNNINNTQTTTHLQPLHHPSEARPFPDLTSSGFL

The target of this assay is Aryl hydrocarbon receptor (Homo sapiens) (UniProt P35869). The assay is described as follows: qHTS assay to identify small molecule that activate the aryl hydrocarbon receptor (AhR) signaling pathway (AID 743085).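 For activation: HG2L7.5c1 human HepG2 liver cells with stably integrated DRE-driven firefly reporter.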 Note: nearly all actives have a fitted effect of over 15% in size. The conditions noted are these: HepG2 AhR-luc (HG2L7.5c1), luciferase, 24 h; series mostly up to 70.3 µM. An excerpt:
U.S. Tox21 Program National Center for Advancing Translational Sciences [NCATS] NIH Chemical Genomics Center [NCGC] U.S. Environmental Protection Agency [EPA] National Institutes of Environmental Health Sciences [NIEHS] National Toxicology Program [NTP] U.S. Food and Drug Administration [FDA] Tox21 Assay overview: The Aryl hydrocarbon Receptor (AhR), a member of the family of basic helix-loop-helix transcription factors, is crucial to adaptive responses to environmental changes. AhR mediates cellular responses to environmental pollutants such as aromatic hydrocarbons through induction of phase I and II enzymes but also interacts with other nuclear receptor signaling pathways. A cell based HepG2-AhR-luc assay (HG2L7.5c1 cell line, developed by Dr. Michael S. Denison, University of California at Davis, was used to assess the activation of AhR. HepG2 (human hepatocellular carcinoma) cells were stably transfected with an Ah receptor-responsive firefly luciferase reporter gene plasmid containing 20 dioxin responsive elements and luciferase reporter gene. Increased luciferase activity can be used to identify the compounds that induce AhR activation.
Tox21 Assay Protocol Summary: 4000 cells in 5 uL/well were dispensed into white wall/solid bottom 1536-well plates using a Multidrop Combi (Thermo Fisher Scientific Inc., Waltham, MA) dispenser. After the assay plates were incubated at 37C for 5 h, 23 nL of compound or DMSO vehicle was transferred to the assay plates by a pintool station (Kalypsys, San Diego, CA). The plates were incubated at 37C for 24 hr. After 1 ul/well of CellTiter-Fluor reagent (Promega, Madison, WI) was added into the assay plates using a Flying Reagent Dispenser (FRD) (Aurora Discovery, CA), the assay plates were incubated at 37C for 30 min. The fluorescence intensity in the plates was measured using a ViewLux plate reader (PerkinElmer, Shelton, CT), followed by the addition of 4 uL of ONE-Glo Luciferase Assay reagent (Promega) using an FRD (Aurora Discovery). After the assay plates were incubated at room temperature for 30 min, luminescence intensity was measured using a ViewLux plate reader (Perkin Elmer).
A general note: qHTS replaces the single test concentration by a dilution series.
Take `CC(C)(C)NC(=O)[C@@H]1C[C@@H]2CCCC[C@@H]2CN1C[C@@H](O)[C@H](Cc1ccccc1)NC(=O)[C@H](CC(N)=O)NC(=O)c1ccc2ccccc2n1`: the Potency result is “inactive”.

In the case of `O=c1c(-c2ccccc2)c1-c1ccccc1`, the Potency entry is “inactive”. To `CCc1cc(Cc2cc(CC)cc(C(C)(C)C)c2O)c(O)c(C(C)(C)C)c1` belongs “inactive”; to `COc1cc(/C=C/C(=O)O[C@H]2CC[C@]34C[C@]35CC[C@]3(C)[C@@H]([C@H](C)CCC=C(C)C)CC[C@@]3(C)[C@@H]5CC[C@H]4C2(C)C)ccc1O`, “inactive”; to `Cc1onc(-c2c(Cl)cccc2Cl)c1C(=O)N[C@@H]1C(=O)N2[C@@H]1SC(C)(C)[C@@H]2C(=O)O`, “inactive”. Under `CCOC(=O)O[C@H](C)OC(=O)c1ccc2c(c1)cc(C(=O)NC1CCN(C(C)C)CC1)n2Cc1cc(-c2ccc(Cl)s2)on1` stands “inactive”; under `Oc1c(Cl)cc(Cl)c2cccnc12`, 4.73 µM (active). Under `Oc1ccc(N=Nc2ccccc2)cc1` stands 61.9 µM (active). As for `CCCCC(CC)COP(=O)(O)OCC(CC)CCCC` (stereo not given), the Potency result was “inactive”. Turning to `CC1(C)CCC(C)(C)c2cc(C(=O)Nc3ccc(C(=O)O)cc3)ccc21`, the Potency entry is “inactive”.

Consider `CNc1ccc(O)cc1`, for which the Potency was 61 µM (active). To `Cc1cc(O)c(Cl)c(C)c1Cl` belongs “inactive”; to `Cc1c(C)c2c(c(C)c1O)CCC(C)(COc1ccc(CC3SC(=O)NC3=O)cc1)O2` (stereo not given), “inactive”. To `CCCCCCCC[N+](CCCCCCCC)(CCCCCCCC)CCCCCCCC` belongs “inactive”. To `O=C(OCC(COC(=O)c1ccccc1)(COC(=O)c1ccccc1)COC(=O)c1ccccc1)c1ccccc1` belongs “inactive”; to `CN(C)c1ccc(SC#N)cc1`, “inactive”; to `CN1CCN(CCC(=O)N2c3ccccc3Sc3ccc(C(F)(F)F)cc32)CC1`, “inactive”. Turning to `O=C(c1ccc(O)cc1O)c1ccc(O)cc1O`, the Potency was 21.7 µM (active). Under `CN1CCC(Nc2ncc3ncnc(Nc4ccc(F)c(Cl)c4)c3n2)CC1` stands 13.3 µM (active); under `COCCCC/C(=N\OCCN)c1ccc(C(F)(F)F)cc1`, “inactive”; under `OC1(c2ccc(Cl)c(C(F)(F)F)c2)CCN(CCCC(c2ccc(F)cc2)c2ccc(F)cc2)CC1`, “inactive”. Under `CCN(CC)CCCC(C)Nc1c2ccc(Cl)cc2nc2ccc(OC)cc12` (stereo not given) stands 9.44 µM (active); under `O=CC=C(c1ccccc1)c1ccccc1`, “inactive”; under `O=c1[nH]sc2ccccc12`, “inactive”.

For `N=C1C=CC(=C(c2ccc(N)cc2)c2ccc(N)cc2)C=C1`, the Potency result was “inactive”. Under `CCCCCCCC/C=C/CCCCCCCC1=NCCN1CCO` stands “inactive”. Under `Oc1ccc(Cl)cc1Sc1cc(Cl)ccc1O` stands “inactive”. Under `CCCCCCOC(=O)c1ccc(O)cc1` stands “inactive”; under `CCN(C(=O)N(CC)c1ccccc1)c1ccccc1`, “inactive”; under `O=c1[nH]cnc2nc[nH]c12`, “inactive”. `CCCCN1C(=O)[C@@H]([C@H](O)C2CCCCC2)NC(=O)C12CCN(Cc1ccc(Oc3ccc(C(=O)O)cc3)cc1)CC2`: the Potency result is “inactive”.

In the case of `CCN1/C(=C/C=C/c2sc3ccccc3[n+]2CC)Sc2ccccc21`, the Potency is 2.66 µM (active). To `CCCCCCCCCCCC[N+](C)(C)CCCCCCCCCCCC` belongs “inactive”; to `[Cl][Au]([Cl])[Cl]`, “inactive”; to `CCCCCCCCCOC(=O)c1ccc(O)cc1`, “inactive”.

Consider `O=C(OC[C@H]1O[C@@H](OC(=O)c2cc(O)c(O)c(OC(=O)c3cc(O)c(O)c(O)c3)c2)[C@H](OC(=O)c2cc(O)c(O)c(OC(=O)c3cc(O)c(O)c(O)c3)c2)[C@@H](OC(=O)c2cc(O)c(O)c(OC(=O)c3cc(O)c(O)c(O)c3)c2)[C@@H]1OC(=O)c1cc(O)c(O)c(OC(=O)c2cc(O)c(O)c(O)c2)c1)c1cc(O)c(O)c(OC(=O)c2cc(O)c(O)c(O)c2)c1`, for which the Potency entry is “inactive”.

Consider `C[C@H]1[C@H]2CC[C@H]3[C@@H]4CC=C5C[C@@H](N(C)C)CC[C@]5(C)[C@H]4CC[C@]23CN1C`, for which the Potency entry is “inactive”.

Take `CCCN(CCC)C(=O)C(CCC(=O)OCCCN1CCN(CCOC(=O)Cc2c(C)n(C(=O)c3ccc(Cl)cc3)c3ccc(OC)cc23)CC1)NC(=O)c1ccccc1` (stereo not given): the Potency was 29.8 µM (active). Under `O=C(Nc1cccc(C(F)(F)F)c1)c1cc(Br)cc(Br)c1O` stands “inactive”; under `Oc1ccc2c(c1)-c1ccccc1C2`, 15.4 µM (active).
